# Test results published in PubChem BioAssay (NCATS).
# Inconclusive results are not listed. Active and inactive are the calls of the source. Calls follow the shape of the dose curve; as a rule, active = well fitted inhibition curve with a large enough effect; inconclusive = small, poorly fitted or top-dose-only effect; inactive = flat fitted curve, though single readings scatter.
# Tested on: HaCat
# Assay: Cytotoxic Profiling of Annotated Libraries Using Quantitative High-Throughput Screening (AID 1296008); also: nearly all actives have a fitted effect of over 60% in size
# Conditions: Five cell lines viability, CellTiter-Glo ATP luminescence, 48-72 h; max response: hits give low values
# Outline: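 Cells exposed to compounds for 48 or 72 hr at 37 degrees Celsius. Viability read as ATP-coupled luminescence with CellTiter-Glo after 10 min at room temperature.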
# % is scaled to controls: 0 for no effect and ±100 for the full control effect; potency is read from the fitted curve at half-maximal effect.
Structure (SMILES),Potency,max response
CN1CCC(NC(=O)c2cc(-c3c(O)cc(O)cc3Oc3ccc([N+](=O)[O-])cc3)on2)CC1,1.46 µM (active),–
COc1ccc(C[C@H]2COC(=O)[C@@H]2Cc2ccc(O[C@@H]3O[C@H](CO)[C@@H](O)[C@H](O)[C@H]3O)c(OC)c2)cc1OC,–,-11.8% (inactive)
CCNC(=O)Nc1ccc(-c2nc3c(c(N4CCOCC4C)n2)CCN(C2COC2)C3)cc1 (stereo not given),–,-28.1% (inactive)
COc1cc2nc(C3CC3)nc(N3CCN(c4ccccc4OC)CC3)c2cc1OC,–,-4.62% (inactive)
CC(/C=C/C(=O)NO)=C\[C@@H](C)C(=O)c1ccc(N(C)C)cc1,0.92 µM (active),–
CN1CCN(c2ccc(Nc3cc(-c4cccc(-n5ccc6cc(C7CC7)cc(F)c6c5=O)c4CO)cn(C)c3=O)nc2)CC1,18.4 µM (active),–
CCc1cc(C(N)=O)ccc1-n1nc(C(C)C)c2c(-n3cnc(-c4cnn(C)c4)c3)ccnc21,–,-102% (inactive)
Cc1ccccc1C(C(=O)NC1CCCCC1)N(C(=O)Cn1cnc2ccccc21)c1cccc(F)c1 (stereo not given),8.2 µM (active),–
Cc1cc(-c2nc(-c3ccc(OC(F)(F)F)cc3)no2)nn1Cc1ccnc(N2CCN(C3CC3)CC2)c1,–,4.17% (inactive)
COc1cc(O)cc(OC2OC(CO)C(O)C(O)C2O)c1 (stereo not given),–,-5.91% (inactive)
C1=C/COCc2cc(ccc2OCCN2CCCC2)Nc2nccc(n2)-c2cccc(c2)COC/1,5.8 µM (active),–
FC(F)(F)c1ccc(/C=C/c2nc(COc3ccc(CCCCn4ccnn4)cc3)co2)cc1,–,-23.7% (inactive)
COC(=O)N1CCC(n2ncc3c(N4CCOCC4)nc(-c4ccc(NC(=O)NC5CC5)cc4)nc32)CC1,6.51 µM (active),–
C#CCCCn1cc(-c2cccc3c2N[C@H](C)CC(=O)N3)cn1,–,0.674% (inactive)
Nc1nc(O)c(C2=C3C(=Nc4ccccc43)C(=O)NCC2)[nH]1,–,-1.91% (inactive)
O=c1cc(NCCCN[C@@H]2CCOc3c(Br)cc(Br)cc32)[nH]c2ccsc12,–,-8.13% (inactive)
COc1cc(NC(=O)c2cccc(-n3cc(NC(=O)Nc4cccc(C)c4)cn3)c2)cc(OC)c1OC,–,3.54% (inactive)
CN[C@@H]1[C@H](O[C@H]2[C@H](O[C@@H]3[C@@H](O)[C@H](O)[C@@H](N=C(N)N)[C@H](O)[C@H]3N=C(N)N)O[C@@H](C)[C@]2(O)CO)O[C@@H](CO)[C@H](O)[C@H]1O,–,-0.834% (inactive)
CCOC(=O)c1cnc2ccc(-c3cncc(NS(=O)(=O)c4ccccc4)c3)cn12,1.46 µM (active),–
CC[C@@H](C)Nc1cc(C(=O)NC2CC3CCC(C2)N3c2ccc(C(=O)C3CC3)cn2)c(C)cc1C(N)=O (stereo not given in full),0.184 µM (active),–

Structure (SMILES),Potency,max response
CCNC(=O)c1noc(-c2cc(Cl)c(O)cc2O)c1-c1ccc(OC)cc1,0.259 µM (active),–
Cc1nc2ccc(CN(C)c3ccc(C(=O)NC(CCC(=O)O)C(=O)O)s3)cc2c(=O)[nH]1 (stereo not given),0.0103 µM (active),–
COC(=O)Nc1cc(Nc2cc(NC3CC3)c3ncc(C#N)n3n2)c(Cl)c(N2CCN(C)CC2)c1,0.741 µM (active),–
CCOC(=O)[C@@]1(CCCCCCOc2ccc(Cl)cc2)CO1,–,3.74% (inactive)
O=C(Cc1cccc(OC(F)(F)F)c1)Nc1ccc(CCCCc2nnc(NC(=O)Cc3ccccn3)s2)nn1,23.4 µM (active),–
O=C(Nc1ccc(Cl)cc1)C1CCCN(C(=O)c2cccc(-c3ccco3)c2)C1 (stereo not given),–,-30% (inactive)
C=C(C)Cn1c(SCC(=O)c2cccs2)nc2sc3c(c2c1=O)CCCC3,–,2.85% (inactive)
COc1cc(N2CCC(N3CCN(C)CC3)CC2)ccc1Nc1ncc(Cl)c(Nc2ccccc2P(C)(C)=O)n1,1.84 µM (active),–
Cc1sc2c(c1C)C(c1ccc(Cl)cc1)=N[C@H](CC(=O)NCCCCNC(=O)COc1cccc3c1C(=O)N([C@H]1CCC(=O)NC1=O)C3=O)c1nnc(C)n1-2,–,-67.4% (inactive)
COc1c(C)cnc(Cn2cc(C#CCC(C)(C)O)c3c(Cl)nc(N)nc32)c1C,0.0731 µM (active),–
Fc1ccc(-c2nc(C3CCNCC3)sc2-c2ccnc(NC3CC3)n2)cc1,5.17 µM (active),–
COc1ccc(N(C(=O)Nc2c(C)cccc2C)c2cc(Nc3ccc(N4CCN(C)CC4)cc3)ncn2)c(OC)c1,7.31 µM (active),–
C/C1=C/CCC2=CC(OC2=O)C(C)(C)/C=C/C1=O (stereo not given),2.59 µM (active),–
CCCCNc1ncc(C(=O)NCc2ccc(-n3ccnc3)cc2)c(NC2CCC(O)CC2)n1 (stereo not given),23.1 µM (active),–
CCCC1(CCC)CCC2(CCN(CCCN(CC)CC)C2)CC1,4.61 µM (active),–
CC[C@@H](C)Nc1cc(C(=O)NC2CC3CC[C@@H](C2)N3c2ccc(C(=O)C3CC3)cn2)c(C)cc1C(N)=O (stereo not given in full),0.092 µM (active),–
CN1CCN(Cc2ccc(NC(=O)Cc3ccc(Oc4cc(NC(=O)C5CC5)ncn4)cc3)cc2C(F)(F)F)CC1,–,-122% (inactive)
CCc1c[nH]c2ncnc(N3CC[C@](N)(CNC(=O)c4ccc(F)cc4F)C3)c12,–,-5.86% (inactive)
C=CC(=O)Nc1cccc(Nc2nc(Nc3ccc(NC4CN(CCF)C4)cc3OC)ncc2C(F)(F)F)c1,3.66 µM (active),–
C=C(C)C(=O)OC1CC2(C)OC(=CC2=O)C(=C)CC2OC(=O)C(=C)C12 (stereo not given),5.08 µM (active),–
